Assay results taken from PubChem BioAssay AID1159580 (chemical genetic matrix, 2015).
The whole screen tested about 5,500 compounds, of which about 2,000 (36%) were called active. Inconclusive results (about 18%) are left out. Cut-off read from the data, not from the text of the source: active = normalized growth mostly below about 0.91 (no sharp cut-off); inconclusive = no clear call, values can overlap the other calls; inactive = mostly above about 0.92. This is one part of the list.

Test: chemical genetic growth profiling, strain panel (AID 1159580);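 note: tested at 20 µM; growth read once vehicle control cultures reached saturation at 30 °C; 1 = growth at the plate median or of vehicle wells; lower values mean less growth of the strain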
Details: S. cerevisiae deletion strains, growth OD

Measured: normalized growth

CC(C)=CCc1c2c(c(O)c3c(=O)c(O)c(-c4ccccc4)oc13)C=CC(C)(C)O2
active: locus YAL021C, strain ccr4, stronger effect = lower value 0.79 | locus YAL026C, strain drs2, stronger effect = lower value 0.566 | locus YAL030W, strain snc1, stronger effect = lower value 0.886 | locus YBL061C, strain skt5, stronger effect = lower value 0.688 | locus YBR023C, strain chs3, stronger effect = lower value 0.687 | locus YBR229C, strain ROT2, stronger effect = lower value 0.829 | locus YBR231C, strain swc5, stronger effect = lower value 0.678 | locus YCL011C, strain gbp2, stronger effect = lower value 0.683 | locus YCL029C, strain bik1, stronger effect = lower value 0.678 | locus YCL061C, strain MRC1, stronger effect = lower value 0.748 | locus YCL069W, strain vba3, stronger effect = lower value 0.751 | locus YCR088W, strain abp1, stronger effect = lower value 0.835 | locus YDL035C, strain GPR1, stronger effect = lower value 0.589 | locus YDL074C, strain BRE1, stronger effect = lower value 0.49 | locus YDL101C, strain DUN1, stronger effect = lower value 0.628 | locus YDL185W, strain tfp1, stronger effect = lower value 0.769 | locus YDL192W, strain arf1, stronger effect = lower value 0.732 | locus YDR069C, strain doa4, stronger effect = lower value 0.613 | locus YDR101C, strain arx1, stronger effect = lower value 0.809 | locus YDR162C, strain NBP2, stronger effect = lower value 0.326 | locus YDR297W, strain sur2, stronger effect = lower value 0.821 | locus YDR318W, strain mcm21, stronger effect = lower value 0.73 | locus YDR334W, strain swr1, stronger effect = lower value 0.582 | locus YDR335W, strain msn5, stronger effect = lower value 0.793 | locus YDR388W, stronger effect = lower value 0.745 | locus YDR392W, strain spt3, stronger effect = lower value 0.602 | locus YDR502C, strain sam2, stronger effect = lower value 0.794 | locus YEL003W, strain gim4, stronger effect = lower value 0.683 | locus YEL037C, strain rad23, stronger effect = lower value 0.788 | locus YEL061C, strain CIN8 (second series), stronger effect = lower value 0.876 | locus YER015W, strain faa2, stronger effect = lower value 0.457 | locus YER111C, strain swi4, stronger effect = lower value 0.734 | locus YER155C, strain BEM2 (second series), stronger effect = lower value 0.755 | locus YER155C, strain BEM2, stronger effect = lower value 0.762 | locus YER167W, strain BCK2, stronger effect = lower value 0.683 | locus YFR010W, strain ubp6, stronger effect = lower value 0.632 | locus YGL086W, strain mad1, stronger effect = lower value 0.701 | locus YGL173C, strain kem1, stronger effect = lower value 0.475 | locus YGL248W, strain PDE1, stronger effect = lower value 0.586 | locus YGL253W, strain hxk2, stronger effect = lower value 0.657 | locus YGR078C, strain PAC10, stronger effect = lower value 0.554 | locus YGR135W, strain pre9, stronger effect = lower value 0.69 | locus YHR027C, strain rpn1, stronger effect = lower value 0.356 | locus YHR079C, strain IRE1 (second series), stronger effect = lower value 0.774 | locus YHR094C, strain hxt1, stronger effect = lower value 0.828 | locus YHR129C, strain ARP1, stronger effect = lower value 0.55 | locus YHR142W, strain chs7, stronger effect = lower value 0.653 | locus YHR200W, strain rpn10, stronger effect = lower value 0.731 | locus YIL066C, strain RNR3, stronger effect = lower value 0.54 | locus YIL073C, strain SPO22, stronger effect = lower value 0.32 | locus YIL125W, strain kgd1, stronger effect = lower value 0.88 | locus YIR030C, strain dcg1, stronger effect = lower value 0.837 | locus YJL092W, strain hpr5, stronger effect = lower value 0.834 | locus YJL095W, strain BCK1 (second series), stronger effect = lower value 0.628 | locus YJL095W, strain BCK1, stronger effect = lower value 0.379 | locus YJL115W, strain asf1, stronger effect = lower value 0.829 | locus YJL134W, strain LCB3, stronger effect = lower value 0.778 | locus YJL154C, strain vps35, stronger effect = lower value 0.817 | locus YJL164C, strain tpk1, stronger effect = lower value 0.732 | locus YJL166W, strain qcr8, stronger effect = lower value 0.891 | locus YJL168C, strain set2, stronger effect = lower value 0.864 | locus YJL187C, strain SWE1 (second series), stronger effect = lower value 0.417
inactive: locus YBR009C, strain hhf1, stronger effect = lower value 0.917 | locus YBR021W, strain FUR4, stronger effect = lower value 0.958 | locus YBR171W, strain sec66, stronger effect = lower value 0.939 | locus YBR279W, strain paf1, stronger effect = lower value 0.988 | locus YCL016C, strain dcc1, stronger effect = lower value 0.962 | locus YDL005C, strain med2, stronger effect = lower value 0.981 | locus YDL040C, strain nat1, stronger effect = lower value 1.01 | locus YDR001C, strain nth1, stronger effect = lower value 0.931 | locus YDR137W, strain rgp1, stronger effect = lower value 1.04 | locus YDR159W, strain sac3, stronger effect = lower value 0.876 | locus YDR195W, strain ref2 0.896 | locus YER016W, strain bim1, stronger effect = lower value 0.987 | locus YER110C, stronger effect = lower value 0.927 | locus YGL078C, strain dbp3, stronger effect = lower value 0.942 | locus YGL167C, strain pmr1, stronger effect = lower value 0.996 | locus YGL227W, strain vid30, stronger effect = lower value 0.973 | locus YGL240W, strain doc1, stronger effect = lower value 0.977 | locus YGR252W, strain gcn5, stronger effect = lower value 0.774 | locus YHR013C, strain ard1, stronger effect = lower value 0.998 | locus YJL129C, strain trk1, stronger effect = lower value 0.894
